ALOX12 inhib – 12-hLO (ALOX12) enzyme inhibition; purified 12-hLO, xylenol orange hydroperoxide absorbance; hit rate 0.12% among 150,000; P18054; Potency, µM (titrated, usually from 57.1 µM), without a hit: at the top dose activity change, negative = inhibition, usual class: inhibitors; active means well fitted inhibition curve with a large enough effect; inconclusive means small, poorly fitted or top-dose-only effect; further: potency means the concentration at half of the fitted maximal effect; nearly all actives have a fitted effect of over 55% in size
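Purified human 12hLO (150 nM), preincubated 15 min with compound, then 40 uM arachidonic acid for 30 min, room temperature, Hepes pH 7.0 with 0.01% Triton X-100. Hydroperoxide detected by ferrous iron/xylenol orange; 573/405 nm absorbance ratio gives reaction progress.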
ALDH1A1 inh – ALDH1A1 (human) enzyme inhibition. P00352. Purified ALDH1A1, NADH fluorescence, propionaldehyde substrate. Potency, µM (series often up to 75.3 µM), without a hit: top-dose activity, negative = inhibition, usual class: inhibitors. hit rate 7.3% among 220,000. AID 1030;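 further: potency means the concentration at half of the fitted maximal effect; plate controls were no enzyme wells and a reference inhibitor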
Target sequence (P00352 whole entry, looked up): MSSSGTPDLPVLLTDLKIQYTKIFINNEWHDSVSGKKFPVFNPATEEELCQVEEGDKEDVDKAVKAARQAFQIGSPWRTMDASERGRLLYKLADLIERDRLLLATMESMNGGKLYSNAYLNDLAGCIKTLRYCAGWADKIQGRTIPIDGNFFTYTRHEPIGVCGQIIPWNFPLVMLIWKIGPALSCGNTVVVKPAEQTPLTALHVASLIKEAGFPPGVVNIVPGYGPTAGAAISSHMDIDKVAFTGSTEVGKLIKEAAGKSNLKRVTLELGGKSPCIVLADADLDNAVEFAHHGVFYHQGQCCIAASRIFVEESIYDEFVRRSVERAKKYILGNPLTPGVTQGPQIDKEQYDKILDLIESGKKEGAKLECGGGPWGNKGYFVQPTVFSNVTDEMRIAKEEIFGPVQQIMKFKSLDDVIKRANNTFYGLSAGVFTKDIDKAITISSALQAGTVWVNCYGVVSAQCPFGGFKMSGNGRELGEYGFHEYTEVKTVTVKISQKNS
PNC assembly inh – perinucleolar compartment assembly inhibition; AID 2417; PC3M PTB-GFP, PNC prevalence imaging, 16 h; active compounds read low; activity change (PNC), negative = inhibition, % at 10 µM; hit rate 3.1% among 140,000;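 active means readout at or below -70, meaning at least 70% loss of cells showing the perinucleolar compartment, a nuclear body marking cancer cells; inconclusive means readout between -30 and a set limit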;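 further: plate controls were DMSO wells for no effect and camptothecin positive control wells for full effect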
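Compounds are pinned in duplicate onto adhered PC3M cells stably expressing GFP-tagged PTB and incubated 16 h at 37 C. Cells are then fixed, nuclei stained with Hoechst, and PNC-positive cells counted.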
HPGD block – HPGD (human) dehydrogenase inhibition; purified HPGD, NADH fluorescence kinetic, PGE2 substrate; hit rate 4.3% among 150,000; P15428; Potency, µM, without a hit: at the top dose activity change, negative = inhibition, hits mostly inhibitors; further: potency means the concentration at half of the fitted maximal effect
Target sequence (P15428 whole entry, looked up): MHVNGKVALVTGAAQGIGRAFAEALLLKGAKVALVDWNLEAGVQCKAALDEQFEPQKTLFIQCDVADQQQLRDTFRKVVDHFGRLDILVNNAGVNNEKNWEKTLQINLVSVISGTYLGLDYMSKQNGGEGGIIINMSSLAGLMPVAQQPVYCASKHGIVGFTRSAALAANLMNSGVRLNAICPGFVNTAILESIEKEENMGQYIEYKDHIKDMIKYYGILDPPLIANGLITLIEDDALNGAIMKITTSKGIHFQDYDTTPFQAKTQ
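20 nM HPGD preincubated 15 min at room temperature with compound in 50 mM Tris-HCl pH 8, 0.01% Tween 20. Started with 1 mM NAD+ and 30 uM prostaglandin E2; NADH fluorescence (360/450 nm) read 5 times over 30-s intervals, last minus first.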
Lamin A splicing – LMNA splicing modulation | hit rate 0.01% among 200,000 | Potency, µM (series often up to 46.1 µM), for inactives: top-dose ratio change, negative = inhibition, most hits filed as inhibitors | HeLa LMNA splicing GFP/RFP minigene ratio, 48 h; active means well fitted inhibition curve with a large enough effect in the signal ratio, with a control signal flat, not every such curve was filed as active; inconclusive means small, poorly fitted or top-dose-only effect, or effect the other way, or a change in a side signal; the % refers to the signal ratio; further: potency means the concentration at half of the fitted maximal effect
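S3 HeLa cells stably expressing lamin A-EGFP splicing minigene plus DsRed2, 600 cells/well, 48 h compound exposure at 37C. Laser-scanning cytometry; analysed as GFP (500-530 nm)/RFP (575-640 nm) total intensity ratio; 0.5% DMSO vehicle.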
* marks the source's active call; other numbers are inactive results; ? = inconclusive; · = no result given; ! = not active in a repeat; [ ] = another dose, or the depositor's remark. Only some compounds are listed: those with a hit (about 10% of all), similar ones and a draw of the others. Unless noted, the call rests on the fitted dose curve; in most records, active means well fitted inhibition curve with a large enough effect (not every such curve was filed as active); inconclusive means small, poorly fitted or top-dose-only effect, or another doubt; inactive means no such curve, though single readings can be large or run the other way. Unless noted, on the % scale 0 is the no-effect control and ±100 the full control effect.

SMILES	ALOX12 inhib	ALDH1A1 inh	PNC assembly inh	HPGD block	Lamin A splicing
COc1cc(C)nc(N2CCCC(C(=O)Nc3cccc(Cl)c3Cl)C2)n1 (centres undefined)	-1%	6%	-87*	-10%	11%
O=C(N/N=C/c1ccccc1Cl)c1[nH]c2ccc(Br)cc2c1-c1ccccc1	-1%	?	?	-25%	?
CCCCCOCC1CC(C/C(C)=N/Nc2nc(-c3ccccc3)cs2)C(=O)O1 (centres undefined)	-2%	25µM*	36	-6%	4%
O=C1[C@@H]2[C@H]3C(=CC[C@@H]2C(=O)N1Cc1ccccc1)C1(OCCCO1)[C@H]1O[C@@H]1[C@H]3O	·	-5%[13.5 µM]	·	·	·
CCC1CO1 (centres undefined)	-1%	-2%	·	-4%	·
N#Cc1ccccc1Sc1ccccc1C(=O)Nc1ccccc1	-5%	2%	5	-3%	?
CN1Cc2c(N3CCOCC3)nc(SCc3ccccc3)c(C#N)c2CC1(C)C	-27%	?	-5	·	?
CC(=O)N1CCCc2cc(S(=O)(=O)N(C)CC(=O)Nc3ccc(F)c(Cl)c3)ccc21	·	·	·	·	-12%[46 µM]
C[C@@H]1O[C@@H](n2cc(F)c(=O)[nH]c2=O)[C@H](O)[C@@H]1O	-2%	·	·	·	·
CC(=O)N1c2ccccc2C(C)CC12CCCCC2 (centres undefined)	13%	-2%	-83*	-5%	1%
COc1ccc(C(=O)c2c(C)oc3ccc(O)c(CN4CCOCC4)c23)cc1	4%	8%	?	-10%	-3%
CC(C)(C)NC(=O)c1ccc2nsnc2c1	-2%	4%	-110*	-18%	10%
CCN1C=C(C(=O)OC)C(c2cccc(C)c2)C(C(=O)OC)=C1	-4%	?	-80*	?	-7%
CC(=O)n1c2ccccc2c2ccccc21	0%	16%	59	-16%	7%
COc1cc(Br)cc(CN2CCN(C/C=C/c3ccccc3)CC2)c1O	-18%	3%	?	-9%	?
O=C(NC(c1ccccc1)c1ccccc1)c1cccc(S(=O)(=O)NCc2ccccc2)c1	-1%	4.5µM*	22	-14%	?
CCNC(=S)NNC(=O)c1cccn(Cc2ccc(Cl)cc2Cl)c1=O	-3%	-4%	-22	-12%	9%
CC1CCN(c2nc3ccc(C(=O)N4CCN(Cc5ccc6c(c5)OCO6)CC4)cc3s2)CC1	-5%	?	-19	18µM*	0%
Cc1cc(=O)[nH]c(SCC(=O)Nc2ccc(C(=O)O)cc2)n1	1%	?	16	22µM*	-1%
CC1CN(C(=O)N2CCC(C(=O)NCCCc3ccccc3)CC2)c2cc(Cl)ccc2O1 (centres undefined)	·	·	·	·	-8%[46 µM]
O=S(=O)(NCC(O)COCc1ccco1)c1cccs1 (centres undefined)	-6%	7.9µM*	?	-8%	1%
N#C/C(=C\c1cc(Cl)cc(Cl)c1O)C(=O)NC1CCCCC1	-15%	32µM*	-12	?	-6%
O=C(CNc1cccc([N+](=O)[O-])c1)N/N=C/c1ccc([N+](=O)[O-])o1	·	2µM*	·	·	?
CC(C)[C@H]1COC(c2cc(Cl)cc(Cl)c2)=N1	-2%[0.00818 µM]	-7%[120 µM]	·	-6%	·
O=S(=O)(CCc1ccccc1)c1nnnn1C1CCCCC1	·	-13%	·	0%	·
SMILES	ALOX12 inhib	ALDH1A1 inh	PNC assembly inh	HPGD block	Lamin A splicing
COc1ccc(-n2c(C)cc(C(=O)COC(=O)Cn3cnc4ccccc43)c2C)cc1	-4%	13µM*	-27	-29%	?
Cc1ccc(C)c(S(=O)(=O)N2CCC(c3nc4c(nnn4Cc4ccc(F)cc4)c(=O)[nH]3)CC2)c1	-8%	-10%	-20	13µM*	?
N#CC1=C(N)NC(SCC(=O)c2ccccc2)=C(C#N)C12CCCC2	-14%	13µM*	54	?	9%
CC(=O)c1cccc(NC(=S)NC(=O)C(C)C)c1	7%	7%	15	-9%	1%
CCC(=O)Nc1ccc(Br)c(Cl)c1	-5%	11%	?	-19%	-12%
O=c1c(S(=O)(=O)c2ccccc2)cn(Cc2ccccc2)c2cc(N3CCOCC3)c(F)cc12	·	·	·	·	-22%[46 µM]
O=C(CON1C(=O)c2ccccc2C1=O)c1ccccc1	7%[11.4 µM]	?	·	-5%	·
CSCC[C@@H](C(=O)O)N(C)C	-3%[11.4 µM]	7%[13.5 µM]	·	-5%	·
CC1(C(=O)Nc2nccs2)Cc2ccccc2C(=O)O1 (centres undefined)	-1%	9%	8	-4%	7%
COc1ccccc1NC(=O)/C(C#N)=C/c1c(C)nn(-c2ccc(F)cc2)c1Cl	0%	8%	-19	0%	2%
COc1ccc(C(C)=O)cc1CSc1nnc(Nc2ccccc2)s1	-4%	?	4	25µM*	?
CC(C)CNC(=O)CC(=O)NN=C1CCCC1	0%	-2%	-113*	-6%	-2%
CCN1C/C(=C/c2ccc(OC)c(O)c2)C(=O)/C(=C/c2ccc(OC)c(O)c2)C1	·	1%	·	·	?
O=C(NC(=S)N1CCN(c2ccc([N+](=O)[O-])cc2)CC1)c1ccccc1F	-7%	25µM*	-23	-18%	?
C=C1C2c3ccccc3C(CC2(C)O[Si](C)(C)C)N1C(=O)OC (centres undefined)	-3%[11.4 µM]	3%[13.5 µM]	·	-2%	7%[9.22 µM]
COC(=O)N1CCC[C@@]2(CCN(C(=O)Nc3ccccc3)C2)C1	-1%	-2%	·	-11%	·
COc1cccc(CNC(=O)C2CCC(CNS(=O)(=O)c3cccc4nsnc34)CC2)c1 (centres undefined)	5%	20µM*	-106*	-26%	2%
S=C(NCCc1ccncc1)Nc1ccccc1	·	-3%	·	·	-12%[46 µM]
Cc1cc(C)nc(SCC(=O)N2CCCCC2)n1	-2%	?	?	7.9µM*	-3%
CN1CCCC[C@@H]1CCN1c2ccccc2Sc2ccc(S(C)=O)cc21 (some centres undefined)	-5%[11.4 µM]	-5%[20.9 µM]	·	3.2µM*!	-2%
COc1ccc(NC2=NCC(Cc3ccc(Br)cc3)S2)cc1 (centres undefined)	?	-4%	-92*	-25%	?
O=C(NC(=S)NCC1COc2ccccc2O1)c1ccccc1 (centres undefined)	13µM*	?	?	-20%	-4%
Cc1cc(C)c(NC(=O)/C=C\C(=O)O)c(Cl)c1	-2%	?	2	-6%	-9%
C=CCC(Nc1ccco1)c1ccccc1 (centres undefined)	-3%	22µM*	18	-20%	13%
Oc1ccc(/C=N/NC(=S)N2CCOCC2)cc1	·	14µM*	·	·	?
SMILES	ALOX12 inhib	ALDH1A1 inh	PNC assembly inh	HPGD block	Lamin A splicing
O=c1c(-c2ccc(F)c(F)c2)nc2cncnc2n1C1CC1	·	11%	·	·	-8%
CCCCn1ccnc1C(=O)c1cc(S(=O)(=O)N2CCOCC2)ccc1C	8%	5%	?	-9%	?
O=C(CN1C(=O)/C(=C2\SC(=S)N(C3CCS(=O)(=O)C3)C2=O)c2ccccc21)Nc1ccccc1 (centres undefined)	0%	7.1µM*	-2	-9%	-11%
C=C(C)COc1ccc2c(c1)CCC1C2CC[C@]2(C)C(=O)/C(=N/O)CC12 (some centres undefined)	5%[11.4 µM]	7%[13.5 µM]	·	2%	·
CCN(CC)CCNC(C(=O)Nc1ccc([N+](=O)[O-])cc1Br)c1ccccc1 (centres undefined)	-3%	-10%	-104*	-15%	8%
O=[N+]([O-])c1ccc(Cl)c2c1C1C=CCC1C(c1ccccn1)N2 (centres undefined)	·	?	·	·	10%[46 µM]
